# Measured values from article PMC6919601, “Identification of Plasmodium dipeptidyl aminopeptidase allosteric inhibitors by high throughput screening” (PLoS ONE, 2019).
# The campaign covered roughly 110,000 compounds. About 230 (0.21%) showed an effect of 50% or more. For the sample, strong results were picked, then their nearest neighbours and some compounds at random.
# Molecular target: DPAP1 (Plasmodium falciparum, UniProt Q8IIJ9)
# Experiment: primary screen, percent inhibition; read by cleavage of a fluorogenic dipeptide substrate; higher = more effect of the substance
# Parameters: species or system P. falciparum D10 trophozoite lysates; single well
# 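Also: 30 min substrate incubation versus DMSO and 10 µM JCP410 controls.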
# Chain of DPAP1 (Q8IIJ9 whole entry, looked up): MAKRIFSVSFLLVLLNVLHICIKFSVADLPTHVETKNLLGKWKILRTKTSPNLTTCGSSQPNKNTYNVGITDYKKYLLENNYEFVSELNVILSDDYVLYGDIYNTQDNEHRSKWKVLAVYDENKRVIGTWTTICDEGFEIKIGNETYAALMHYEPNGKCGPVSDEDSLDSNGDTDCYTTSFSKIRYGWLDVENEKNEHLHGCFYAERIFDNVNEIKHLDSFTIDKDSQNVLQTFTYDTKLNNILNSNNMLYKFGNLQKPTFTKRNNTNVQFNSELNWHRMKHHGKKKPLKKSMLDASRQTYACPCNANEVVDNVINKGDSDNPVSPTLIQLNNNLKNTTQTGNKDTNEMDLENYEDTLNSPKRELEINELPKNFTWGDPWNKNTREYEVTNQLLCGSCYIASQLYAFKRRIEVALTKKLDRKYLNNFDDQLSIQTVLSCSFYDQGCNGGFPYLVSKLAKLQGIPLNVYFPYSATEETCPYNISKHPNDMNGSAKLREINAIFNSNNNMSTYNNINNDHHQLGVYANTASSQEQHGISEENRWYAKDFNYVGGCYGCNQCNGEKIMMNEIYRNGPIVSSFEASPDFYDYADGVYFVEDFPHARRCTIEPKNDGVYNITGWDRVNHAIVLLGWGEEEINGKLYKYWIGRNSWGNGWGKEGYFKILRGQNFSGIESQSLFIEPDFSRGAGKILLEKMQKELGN
row,SMILES,% Inhibition @ 10 uM [%]
1,c1cc(CNC2CCCCC2)ccn1,1.84
2,NS(=O)(=O)c1ccc(NC(=O)c2cccs2)cc1,7.24
3,Cc1cc(C)c(S(=O)(=O)N2CCCc3ccccc32)c(C)c1,1.83
4,Cn1c(SCC(=O)NCCc2ccccc2)nc2c1c(=O)n(Cc1ccccc1Cl)c(=O)n2C,3.81
5,O=C(Cn1ncc2c3ccccc3nc-2c1O)N1CCC(c2ccccc2)C1 (centres unmarked),2.36
6,CCOc1ccc(C2c3c(-c4ccccc4O)n[nH]c3C(=O)N2Cc2ccco2)cc1OC (centres unmarked),0.366
7,Cc1cc2ccccc2n1CCNC(=O)C(c1ccccc1)c1ccccc1,-4.89
8,N#CC1=C(S)NC(=O)C(C#N)C12CCCCC2 (centres unmarked),57.8
9,CC(C)OCCCNC(=O)c1noc2c1COc1ccccc1-2,58.6
10,Cc1ccc(-c2cc(C(F)F)n3ncc(C(=O)n4c(C)nc5ccccc54)c3n2)cc1,50
11,COc1ccc(C2C3CCc4ccc(OC)cc4C3=NN2/C(C)=C/C(C)=O)cc1 (centres unmarked),22.9
12,Cc1nnc(SCc2ccc(F)cc2)nc1O,3.62
13,CCOc1cc(CN2CCN(C)CC2)ccc1O,2.33
14,Cc1cc(C)c(C#N)c(SCc2ccccc2)n1,-0.305
15,N#CC1=C(N)SC(N)=C(C#N)C1c1c(Cl)cccc1Cl,28.7
16,Cc1cc(C)c2oc(C(=O)Nc3nnc(C(C)C)s3)cc(=O)c2c1,53.6
17,CCOC(=O)c1c(-c2ccc(F)cc2)csc1NC(=O)c1c(-c2ccccc2)noc1C,0.64
18,Cc1ccc(C)c(-c2csc(NC(=O)CSc3ccccc3)c2C(N)=O)c1,1.02
19,CCn1c(C)cc(/C=C2\NC(=O)N(CC(=O)Nc3ccc(F)cc3)C2=O)c1C,0.528
20,CC1(C)CC2=NC3=C(C(=O)CC(C)(C)C3)C(c3cc(Cl)c(O)c(Cl)c3)C2=C(O)C1 (centres unmarked),13.2
21,CN(C)c1ccc(/C=C(\C#N)c2nc(-c3ccc(-c4ccccc4)cc3)cs2)cc1,5.77
22,Cc1c(CNC(=O)c2cc(-c3ccccc3)nc3ccc(Br)cc23)cnn1C,-2.9
23,CCn1c(C)cc(/C=C2/NC(=O)N(c3ccccc3)C2=O)c1C,-2.19
24,O=C1CN(S(=O)(=O)c2ccccc2)CCN1S(=O)(=O)c1ccccc1,60.8
25,Cc1ccc(C2=CC(c3cccs3)n3ncnc3N2)cc1C (centres unmarked),1.86

row,SMILES,% Inhibition @ 10 uM [%]
1,Cc1cc(C)c(S(=O)(=O)N2CCN(c3ccc(F)cc3)CC2)c(C)c1,-6.86
2,CC1=C(C(=O)Nc2ccc(Br)cc2)C(c2ccc(Cl)cc2)NC(=O)N1 (centres unmarked),1.35
3,Cc1cc(-c2ccc(C)c(S(=O)(=O)N3CCN(CCOc4ccc(Cl)cc4)CC3)c2)on1,-5.87
4,CC1=C(C#N)C(c2ccccc2)C2=C(O)CC(C)(C)CC2=N1 (centres unmarked),2.41
5,CCOC(=O)c1cnn2c(C(F)(F)F)cc(C)nc12,-3.53
6,N#Cc1c2c(c(S)sc1=N)CCCC2,59.6
7,COc1ccc(-n2c(SCC(=O)N3CCOCC3)nc3sc4c(c3c2=O)CCC4)cc1,9.91
8,S=c1[nH]c(=S)c2c3c(sc2[nH]1)CCC3,85.2
9,CCNC(=O)/C(C#N)=C/c1c(Oc2cc(C)ccc2C(C)C)nc2ccccn2c1=O,75.9
10,CCc1c(C#N)c(N)nc(S)c1C#N,74.5
11,Cc1nc2c(c(C)c1CCC(=O)N1CCC(N3CCCCC3)CC1)c(=O)n(C)c(=O)n2C,-6.91
12,Cc1c(CNC2CCCc3ccccc32)c(C(=O)O)c(C)n1Cc1ccc(F)cc1 (centres unmarked),-5.49
13,CCOc1ccc(/C=C2/C=C(c3ccc(C)cc3)OC2=O)cc1OC,1.84
14,N=C1S/C(=C\c2c[nH]nc2-c2ccccc2)C(=O)N1c1nccs1,11.2
15,CCOc1ccc(N2C(=O)C3C(C(C)=O)=NN(c4ccccc4Cl)C3C2=O)cc1 (centres unmarked),-0.0619
16,Fc1ccc2c(c1)c1nnc(S)nc1n2CCc1ccccc1,10.9
17,O=C1/C(=C/c2ccc3nccnc3c2)CCC1C1CCCC1 (centres unmarked),66.2
18,CCc1ccc(C2C3=C(O)CCCC3=NC(C)=C2C(=O)Nc2ccc(F)cc2)cc1 (centres unmarked),4.11
19,N#CC1=C2SCN(Cc3ccccc3)CN2C(=O)CC1c1cccc2ccccc12 (centres unmarked),51.5
20,COc1cc(C(=O)NCc2nnc(SCC(=O)NC3CCCCC3)o2)cc(OC)c1OC,1.64
21,COc1ccc(CN2CCN(Cc3cccc(C)c3)CC2)c(OC)c1OC,53.3
22,O=C(CNS(=O)(=O)c1ccc(Br)s1)N1CC=C(c2ccccc2)CC1,3.27
23,O=C(c1ccc(Br)cc1)N1CCN(c2ccc(F)cc2)CC1,0.815
24,Cc1ccc(NC(=O)COc2ccc(C)cc2C)cc1,-8.06
25,Cc1ccc2[nH]c3nc(S)nnc3c2c1,12.4

row,SMILES,% Inhibition @ 10 uM [%]
1,CCOc1ccc(C2CC(=O)N3CN(C4CCCCC4)CSC3=C2C#N)cc1 (centres unmarked),46.6
2,C=CCc1cc(/C=C2/NC(=O)N(Cc3ccccc3F)C2=O)cc(OC)c1O,-2.63
3,O=C1c2ccccc2C(=O)N1CNc1ccc(Cl)c(Cl)c1,-1.17
4,CCc1ccc(CNC(=O)C(CC)n2nc(C)c3sc4ccccc4c3c2=O)cc1 (centres unmarked),90.8
5,CC(=O)Nc1ccc(Nc2nc(-c3c(C)nc4cc(C)ccn34)cs2)cc1,25.6
6,COc1ccc(-c2cc(-c3ccccc3)nc(S)c2C#N)cc1,43.3
7,Cc1cc2nc(O)c(O)nc2cc1S(=O)(=O)N1CCN(CCOc2ccc(Cl)cc2)CC1,52.3
8,N#CC1=C2SCN(CCN3CCOCC3)CN2C(=O)CC1c1ccc(F)cc1 (centres unmarked),49.5
9,CC(C)CCn1nnc2sc3c(c2c1=O)CCC(C)C3 (centres unmarked),-6.78
10,Cc1ccc2c(c1)c1c3n2CCN(Cc2ccccc2)C3CCC1 (centres unmarked),1.26
11,Cn1c2ccccc2c2nc3cc4ccccc4cc3nc21,-2.54
12,CCC(=O)Nc1ccc(Oc2ccc(NC(=O)CC)c(NC(=O)CC)c2)cc1,8.21
13,NC(=O)c1c(NC(=O)C2CC2)sc2c1CCCCC2,50.4
14,O=C(O)CN1C(=O)c2cc(Cl)c(Cl)cc2C1=O,3.67
15,Cc1ccc(Oc2cc(-n3nc(C)c(C(N)=O)c3N)ncn2)cc1,-0.795
16,COC(=O)c1cc2c(C)nn(-c3ccccc3)c2s1,4.7
17,N#CC1=C(N)Oc2[nH]nc(-c3ccncc3)c2C1c1ccncc1 (centres unmarked),3.92
18,CCOc1ccc(C(=O)CCNCCC(=O)O)cc1,44.5
19,c1ccc(-c2csc(NCc3ccco3)n2)cc1,-0.178
20,COc1ccc(C(=O)N2CCN(C(=O)c3ccc(OC)cc3)CC2)cc1,-1.61
21,N#Cc1c(C(F)(F)F)cc(-c2ccccc2)nc1S,73.6
22,CC1(C)CC2=NC(S)=C(C#N)C(c3cccnc3)C2=C(O)C1 (centres unmarked),67.3
23,CCc1c(C#N)c(SCC(=O)OC)nc2c1CCC2,4.16
24,CCOc1cc(C2CC(=O)N3CN(Cc4ccccc4)CSC3=C2C#N)ccc1O (centres unmarked),19.8
25,N#CC1=C(N)SC(N)=C(C#N)C1c1ccccc1,70.9

row,SMILES,% Inhibition @ 10 uM [%]
1,c1ccc2c(c1)ncn2Cc1nnc2sc(-c3ccc4c(c3)OCCO4)nn12,45
2,O=C(Nc1cnn(Cc2ccccc2)c1)C1CCCC1,-1.78
3,CCCN(CCC)CCNC(=O)c1cn(C)c(=O)c2cc(OC)c(OC)cc12,-2.49
4,COc1ccc(-c2noc(CCC(=O)NCc3ccc(F)cc3Cl)n2)cc1,60.3
5,CCc1nnc(NC(=O)CSc2nc(N)nc(SC)c2C#N)s1,-1.68
6,Cc1nsc2ccc3sccc3c12,1.72
7,O=C(NC1CCCC1)N(Cc1ccc2c(c1)OCO2)C1CCN(Cc2ccccc2)CC1,-1.41
8,O=C(NCc1ccc(F)cc1)c1noc2c1CCc1ccccc1-2,-9.28
9,CCNc1nc(-c2ccccc2)cs1,89.1
10,COc1ccc(CN2CCN(c3cccc(C)c3C)CC2)cc1OC,9.04
11,C(=C\c1ccccc1)/CN1CCN(C2CCN(Cc3ccccc3)CC2)CC1,1.88
12,O=C(CC1SC(=O)N(Cc2cccc3ccccc23)C1=O)Nc1nccs1 (centres unmarked),-2.82
13,Brc1ccc(-c2cn3nc(C4CCCCC4)sc3n2)cc1,-2.71
14,N#Cc1c(C(F)(F)F)cc(-c2cccs2)nc1SCC(=O)Nc1nccs1,0.121
15,COc1cc(C(=O)NCc2cn3cccc(C)c3n2)cc(OC)c1OC,3.3
16,CCc1ccc(C2CC(=O)N3CN(C4CCCCC4)CSC3=C2C#N)cc1 (centres unmarked),64.5
17,Cc1ccc2nc3c(cc(C(=O)NCC4CCCO4)c(=N)n3C3CCCCC3)c(=O)n2c1 (centres unmarked),3.6
18,CCOc1cc(-c2c(C)c(C)nc(N)c2C#N)ccc1O,-1.79
19,Cc1nn(C)c2c1c(-c1ccccc1)cc(=O)n2Cc1cccc(F)c1,2.65
20,COc1ccccc1CNC(=O)Nc1cn(CC(C)C)c(=O)c2ccccc12,-4.21
21,CCOC(=O)C1=NNC2C(=O)N(c3ccc(F)cc3)C(=O)C12 (centres unmarked),-5.48
22,Cc1cccc(NC(=O)CSc2nc(-c3cccs3)cc(C(F)(F)F)c2C#N)n1,18.3
23,CCOc1ccc(C2CC(=O)N3CN(C)CSC3=C2C#N)cc1OC (centres unmarked),47.5
